This passage reports outcome and AC50 results from PubChem BioAssay (EPA / NIEHS).

Experiment [1] in a line: ATG_E_Box_CIS: Attagene CIS-FACTORIAL HepG2 Assay for human Enhancer Box (E-box) (AID 2282936). As to conditions: HepG2 E-box cis-reporter transcription, actives raise or lower the signal. The method, boiled down:
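Endogenous transcription factor activity was sensed in human HepG2 liver cells through transfected cis-promoter reporter units. After 24 h of dosing, total RNA was reverse-transcribed and reporter cDNA resolved by capillary electrophoresis.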

Experiment [2] can be described thus: ATG_M_61_CIS: Attagene CIS-FACTORIAL HepG2 Assay for M61 Transcription Factor (Internal Marker) (AID 2282937). As to conditions: HepG2 Attagene CIS-FACTORIAL M61 internal marker reporter; actives raise or lower the signal. In outline:
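Using transiently transfected HepG2 liver cells, reporter transcript levels were assessed 24 h post-dosing by RT-PCR and capillary electrophoresis. Changes in either direction were fitted relative to DMSO controls.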

The nature of experiment [3]: ATG_EGR_CIS: Attagene CIS-FACTORIAL HepG2 Assay for human Early Growth Response 1 (EGR1) (AID 2282938). As to conditions: HepG2 Attagene CIS-FACTORIAL EGR reporter mRNA; actives raise or lower the signal. The method, boiled down: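 Fluorescent capillary-electrophoresis signal of reporter cDNA fragments serves as read-out. HepG2 cells bear transiently transfected cis-promoter reporter units and are exposed 24 h; gain- or loss-of-signal is fitted against DMSO.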

Experiment [4] in a line: ATG_M_19_CIS: Attagene CIS-FACTORIAL HepG2 Assay for M19 Transcription Factor (Internal Marker) (AID 2282939). As to conditions: HepG2 Attagene CIS-FACTORIAL M19 internal marker reporter; actives raise or lower the signal. In outline: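 HepG2 cells transiently transfected with cis-regulated multiple reporter transcription units were dosed for 24 h; reporter mRNA was quantified by RT-PCR, 6-FAM primer-extension labelling, HpaI digestion and capillary electrophoresis, with bidirectional fitting against DMSO baseline.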

A short description of experiment [5]: ATG_ERE_CIS: Attagene CIS-FACTORIAL HepG2 Assay for Estrogen Response Element (ERE) (AID 2282940). As to conditions: HepG2 ERE cis-reporter, Attagene RNA transcript; actives raise or lower the signal. The method, boiled down:
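HepG2 cells transiently transfected with cis-promoter-driven multiplexed reporter transcription units report endogenous TF activity. After 24 h compound exposure, reporter mRNA is quantified by RT-PCR with capillary electrophoresis fluorescence; bidirectional fitting versus DMSO baseline.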

Experiment [6] is described as follows: ATG_Ets_CIS: Attagene CIS-FACTORIAL HepG2 Assay for human Erythroblast Transformation Specific (ETS) (AID 2282941). The following applies: HepG2 ETS cis-reporter transcription; AC50: actives raise or lower the signal unless noted; outcome: actives raise or lower the signal unless noted. In outline:
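Cis-regulated reporter mRNA induction in HepG2 (transient transfection), 24 h exposure, RT-PCR plus capillary electrophoresis detection; DMSO serves as negative control and baseline.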

The target in experiment [7] is Hepatocyte nuclear factor 3-beta (Homo sapiens) (UniProt Q9Y261). The experiment can be described thus: ATG_FoxA2_CIS: Attagene CIS-FACTORIAL HepG2 Assay for human Forkhead box A2 (FOXA2) (AID 2282942). The following applies: HepG2 cis-reporter transcription factor activity, 24 h; actives raise or lower the signal. The method, boiled down:
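Fluorescence signal of reporter cDNA fragments, separated by capillary electrophoresis, reflects endogenous transcription factor activity in transfected HepG2 after 24 h. Both increases and decreases fitted against DMSO.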

A short description of experiment [8]: ATG_FoxO_CIS: Attagene CIS-FACTORIAL HepG2 Assay for human Forkhead box O (FoxO) (AID 2282943). The following applies: HepG2 Attagene cis-reporter, FoxO element, mRNA; actives raise or lower the signal. The method, boiled down:
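Values reflect reporter mRNA induction or loss in HepG2 cells 24 h post-dosing, fitted bidirectionally with DMSO as negative control and baseline. Detection used RT-PCR and fluorescence capillary electrophoresis.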

The nature of experiment [9]: ATG_GATA_CIS: Attagene CIS-FACTORIAL HepG2 Assay for human GATA Binding Protein (AID 2282944). The following applies: HepG2 GATA cis-element reporter, Attagene multiplex mRNA; actives raise or lower the signal. The method, boiled down: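 HepG2 cells transiently transfected with multiplexed cis-element reporter units reflecting endogenous transcription factor activity; reporter mRNA measured after 24 h dosing by RT-PCR, 6-FAM labeling, HpaI digestion and capillary electrophoresis. Bidirectional fitting versus DMSO baseline.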

Experiment [10] in a line: ATG_GLI_CIS: Attagene CIS-FACTORIAL HepG2 Assay for human Zinc Finger Protein GLI1 (AID 2282945). The following applies: HepG2, Attagene cis-factorial reporter mRNA, GLI element; actives raise or lower the signal. The method, boiled down: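 HepG2 cells transiently transfected with cis-promoter multiplexed reporter units report endogenous transcription factor activity. After 24 h chemical exposure, reporter mRNA was quantified by RT-PCR, 6-FAM labelling, HpaI digestion and capillary electrophoresis, with bidirectional fitting against DMSO.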

Experiment [11] concerns the target Bile acid receptor (Homo sapiens) (UniProt Q96RI1). The experiment can be described thus: ATG_IR1_CIS: Attagene CIS-FACTORIAL HepG2 Assay for human Nuclear Receptor Subfamily 1 Group H Member 4 (NR1H4), IR1 submotif (AID 2282946). The following applies: IR1 reporter transcription, actives raise or lower the signal. In outline:
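Readout: reporter transcript levels by RT-PCR with fluorescent capillary electrophoresis, from HepG2 cells transiently transfected with multiplexed cis-regulated reporters and dosed 24 h. Gain- or loss-of-signal fitted versus DMSO negative control.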

Experiment [12] is described as follows: ATG_GRE_CIS: Attagene CIS-FACTORIAL HepG2 Assay for human Glucocorticoid Response Elements (GRE) (AID 2282947). The following applies: HepG2 GRE cis-reporter, Attagene multiplex mRNA; AC50: actives raise or lower the signal unless noted; outcome: actives raise or lower the signal unless noted. In outline: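 Cells (HepG2) bearing transfected cis-promoter reporter transcription units were treated with chemical for 24 hours. Reporter mRNA was measured via RT-PCR with capillary electrophoresis, and activity was fitted in both directions relative to DMSO.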

The nature of experiment [13]: ATG_ISRE_CIS: Attagene CIS-FACTORIAL HepG2 Assay for human Interferon Regulatory Factor 1 (IRF1) binding to an Interferon-Stimulated Response Element (ISRE) (AID 2282948). The following applies: HepG2 ISRE cis-reporter (Attagene), mRNA transcription readout; actives raise or lower the signal. In outline: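 Multiplexed mRNA reporter readout in human liver HepG2 cells: cis-element-driven reporters transfected, compound added for 24 h, transcripts amplified, fluorescently labelled and sized by capillary electrophoresis; curve fitting bidirectional against DMSO.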

The nature of experiment [14]: ATG_M_32_CIS: Attagene CIS-FACTORIAL HepG2 Assay for M32 Transcription Factor (Internal Marker) (AID 2282949).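 Note: background control marker of the multiplexed CIS panel rather than a real target.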 As to conditions: HepG2 Attagene cis-factorial M32 reporter, mRNA; actives raise or lower the signal. In outline: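 HepG2 transfectants (cis-regulated reporter transcription units) dosed 24 h. Reporter mRNA by RT-PCR plus CE, analysed as gain or loss relative to DMSO.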

Experiment [15] in a line: ATG_M_06_CIS: Attagene CIS-FACTORIAL HepG2 Assay for M06 Transcription Factor (Internal Marker) (AID 2282950). As to conditions: HepG2 Attagene CIS-FACTORIAL M06 internal marker reporter; actives raise or lower the signal. The method, boiled down: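 HepG2 cells transiently transfected with cis-regulated multiple reporter transcription units were exposed to chemical for 24 h; reporter mRNA was quantified by RT-PCR, 6-FAM primer labelling, HpaI digestion and capillary electrophoresis, fitted bidirectionally against DMSO.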

Experiment [16] has as its target Hypoxia-inducible factor 1-alpha (Homo sapiens) (UniProt Q16665). The experiment can be described thus: ATG_HIF1a_CIS: Attagene CIS-FACTORIAL HepG2 Assay for human Hypoxia Inducible Factor 1 (HIF1A) (AID 2282951). As to conditions: HepG2 Attagene cis-factorial HIF1a reporter transcription; actives raise or lower the signal. In outline:
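Endogenous-TF cis reporter readout, human HepG2 cells, 24 h incubation; mRNA detected via RT-PCR and capillary electrophoresis fluorescence; DMSO-normalised bidirectional fitting.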

Experiment [17] addresses Hepatocyte nuclear factor 6 (Homo sapiens) (UniProt Q9UBC0). The experiment can be described thus: ATG_HNF6_CIS: Attagene CIS-FACTORIAL HepG2 Assay for human Hepatocyte Nuclear Factor 6 (HNF6) (AID 2282952). The following applies: HepG2 Attagene cis-factorial HNF6 reporter transcription; actives raise or lower the signal. The method, boiled down: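 Readout: fluorescent reporter-transcript fragments resolved by capillary electrophoresis after RT-PCR, reflecting endogenous factor activity in transfected HepG2. Exposure 24 h. Gain or loss of signal fitted bidirectionally against DMSO.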

The target in experiment [18] is Heat shock factor protein 1 (Homo sapiens) (UniProt Q00613). The experiment can be described thus: ATG_HSE_CIS: Attagene CIS-FACTORIAL HepG2 Assay for human Heat Shock Transcription Factor 1 (HSE) (AID 2282953). As to conditions: HepG2 HSE cis-reporter, Attagene RNA transcription; actives raise or lower the signal. The method, boiled down: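 HepG2 cells transiently transfected with multiple reporter transcription units under cis-regulatory promoter control, measuring endogenous transcription factor activity. After 24 h chemical exposure, reporter mRNA quantified by RT-PCR, fluorescent labelling, HpaI digestion and capillary electrophoresis; bidirectional fit versus DMSO.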

Experiment [19] can be described thus: ATG_MRE_CIS: Attagene CIS-FACTORIAL HepG2 Assay for human Metal Responsive Element (MRE) (AID 2282954). The following applies: HepG2 MRE cis-reporter transcription, Attagene multiplex; actives raise or lower the signal. The method, boiled down:
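Cells were transfected with cis-promoter reporter transcription units, then dosed for 24 h. RNA was reverse-transcribed, amplified, fluorescently labelled and resolved by capillary electrophoresis, and activity was fitted in both directions relative to DMSO.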

Experiment [20] is described as follows: ATG_PBREM_CIS: Attagene CIS-FACTORIAL HepG2 Assay for human Phenobarbital-responsive Enhancer Module (PBREM) (AID 2282955). As to conditions: HepG2 PBREM cis-reporter, Attagene multiplexed transcription; actives raise or lower the signal. In outline: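 Readout: reporter mRNA, fluorescent RT-PCR fragments separated by capillary electrophoresis. System: HepG2 transiently transfected with cis-regulated reporter units. Exposure: 24 h. Analysis: bidirectional, DMSO baseline.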

Calls of active or inactive are those of the source. Rule for the calls: active = hit-call score of the fitted dose curve at least 0.9, where 1 is the maximum; inactive = score below 0.9.

Sequence of Bile acid receptor (Homo sapiens) (Q96RI1 whole entry, looked up): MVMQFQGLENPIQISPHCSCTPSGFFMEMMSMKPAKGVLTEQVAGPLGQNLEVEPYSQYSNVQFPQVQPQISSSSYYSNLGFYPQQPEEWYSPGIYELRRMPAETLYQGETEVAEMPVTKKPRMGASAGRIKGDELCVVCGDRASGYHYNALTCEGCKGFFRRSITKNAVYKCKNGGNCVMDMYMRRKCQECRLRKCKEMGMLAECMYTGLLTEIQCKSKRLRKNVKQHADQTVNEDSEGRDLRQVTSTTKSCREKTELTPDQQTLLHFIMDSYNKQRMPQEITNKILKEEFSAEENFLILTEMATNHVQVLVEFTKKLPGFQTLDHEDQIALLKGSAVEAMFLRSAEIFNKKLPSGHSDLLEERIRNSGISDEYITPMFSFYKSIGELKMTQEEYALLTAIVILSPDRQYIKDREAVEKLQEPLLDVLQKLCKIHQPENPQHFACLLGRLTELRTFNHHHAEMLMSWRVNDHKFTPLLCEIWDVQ
Sequence of Hypoxia-inducible factor 1-alpha (Homo sapiens) (Q16665 whole entry, looked up): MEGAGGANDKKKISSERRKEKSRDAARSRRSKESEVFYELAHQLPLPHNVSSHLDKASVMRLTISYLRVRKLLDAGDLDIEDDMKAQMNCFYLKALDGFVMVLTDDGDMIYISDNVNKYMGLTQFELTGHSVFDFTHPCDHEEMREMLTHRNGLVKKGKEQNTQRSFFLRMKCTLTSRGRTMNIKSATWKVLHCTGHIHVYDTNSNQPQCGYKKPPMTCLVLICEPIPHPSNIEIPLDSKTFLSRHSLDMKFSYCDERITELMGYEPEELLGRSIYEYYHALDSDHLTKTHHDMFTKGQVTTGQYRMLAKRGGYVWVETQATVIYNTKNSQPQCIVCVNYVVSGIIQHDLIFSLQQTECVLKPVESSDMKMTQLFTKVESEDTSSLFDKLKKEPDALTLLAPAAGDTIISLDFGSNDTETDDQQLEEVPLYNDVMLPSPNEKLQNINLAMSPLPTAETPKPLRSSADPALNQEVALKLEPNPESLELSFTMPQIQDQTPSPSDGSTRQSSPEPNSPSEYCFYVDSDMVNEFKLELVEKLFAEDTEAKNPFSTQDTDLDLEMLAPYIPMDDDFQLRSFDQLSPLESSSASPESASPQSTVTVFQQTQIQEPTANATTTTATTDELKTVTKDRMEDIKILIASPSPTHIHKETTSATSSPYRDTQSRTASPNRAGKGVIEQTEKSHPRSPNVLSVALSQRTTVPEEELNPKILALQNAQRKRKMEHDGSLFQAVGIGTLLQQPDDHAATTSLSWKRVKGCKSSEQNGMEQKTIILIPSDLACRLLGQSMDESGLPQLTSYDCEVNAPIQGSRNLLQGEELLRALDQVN
Sequence of Hepatocyte nuclear factor 3-beta (Homo sapiens) (Q9Y261 whole entry, looked up, the tested form may be a part): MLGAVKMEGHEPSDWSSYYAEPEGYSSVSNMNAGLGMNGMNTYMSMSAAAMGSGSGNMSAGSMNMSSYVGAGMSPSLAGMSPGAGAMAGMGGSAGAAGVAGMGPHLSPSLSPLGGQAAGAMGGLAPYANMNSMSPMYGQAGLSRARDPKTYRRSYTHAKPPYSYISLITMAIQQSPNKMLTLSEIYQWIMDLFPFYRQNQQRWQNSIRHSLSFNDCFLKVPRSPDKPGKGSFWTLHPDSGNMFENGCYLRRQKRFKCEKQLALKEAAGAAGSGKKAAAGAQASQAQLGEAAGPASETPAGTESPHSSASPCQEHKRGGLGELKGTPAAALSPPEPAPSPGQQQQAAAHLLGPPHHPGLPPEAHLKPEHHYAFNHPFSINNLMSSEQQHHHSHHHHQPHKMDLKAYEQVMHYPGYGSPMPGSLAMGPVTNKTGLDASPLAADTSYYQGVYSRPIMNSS
Sequence of Hepatocyte nuclear factor 6 (Homo sapiens) (Q9UBC0 whole entry, looked up, the tested form may be a part): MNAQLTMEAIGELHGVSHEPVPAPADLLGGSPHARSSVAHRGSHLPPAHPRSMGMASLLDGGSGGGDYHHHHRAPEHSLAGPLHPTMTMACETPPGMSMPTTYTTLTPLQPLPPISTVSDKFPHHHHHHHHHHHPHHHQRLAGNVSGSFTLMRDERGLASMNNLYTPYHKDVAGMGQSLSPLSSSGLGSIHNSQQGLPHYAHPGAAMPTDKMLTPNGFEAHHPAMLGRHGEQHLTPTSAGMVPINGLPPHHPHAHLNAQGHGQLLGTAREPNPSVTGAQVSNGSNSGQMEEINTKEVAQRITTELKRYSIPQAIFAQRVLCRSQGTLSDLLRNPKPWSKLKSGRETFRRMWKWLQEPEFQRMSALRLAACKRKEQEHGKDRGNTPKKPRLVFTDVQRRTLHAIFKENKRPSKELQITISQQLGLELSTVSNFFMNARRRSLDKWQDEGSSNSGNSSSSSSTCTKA
Sequence of Heat shock factor protein 1 (Homo sapiens) (Q00613 whole entry, looked up): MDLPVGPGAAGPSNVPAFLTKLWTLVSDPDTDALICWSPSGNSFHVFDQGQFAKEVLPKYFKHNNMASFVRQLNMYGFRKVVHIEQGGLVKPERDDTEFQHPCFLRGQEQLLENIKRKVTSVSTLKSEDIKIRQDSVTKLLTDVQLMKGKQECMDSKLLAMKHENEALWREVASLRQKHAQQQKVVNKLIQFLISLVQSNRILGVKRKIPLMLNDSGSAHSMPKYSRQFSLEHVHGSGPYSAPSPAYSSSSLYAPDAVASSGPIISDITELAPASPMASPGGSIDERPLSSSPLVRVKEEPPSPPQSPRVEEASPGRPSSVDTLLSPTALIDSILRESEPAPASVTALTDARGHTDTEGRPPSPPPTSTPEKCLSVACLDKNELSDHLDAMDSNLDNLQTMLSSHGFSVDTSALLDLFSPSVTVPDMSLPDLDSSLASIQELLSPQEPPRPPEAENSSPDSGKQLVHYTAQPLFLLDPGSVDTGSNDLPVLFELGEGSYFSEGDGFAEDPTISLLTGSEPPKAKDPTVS

By AC50 is commonly meant the concentration giving half of the maximal activity seen. Consider `CCCCCCc1ccc(N)cc1`, for which the result in experiment [1], in experiment [2], in experiment [3], in experiment [4], in experiment [6] and in [7] was inactive. In addition, the molecule was called inactive in experiment [8], in experiment [9], in [10], in experiment [11], in experiment [12] and in [14]. Besides, the molecule was called inactive in experiment [15], in experiment [16], in [17], in experiment [18], in experiment [19] and in [20]. Also, the AC50 was 5.06 µM (active) in experiment [5] and 26.9 µM (active) in experiment [13].

As for `CCCCC(CC)C(=O)OCCOCCOCCOCCOC(=O)C(CC)CCCC` (stereo not given), the result in experiment [1], in experiment [2], in experiment [3], in [4], in experiment [5] and in experiment [6] was inactive. Besides, the molecule was called inactive in experiment [7], in [8], in experiment [9], in experiment [10], in experiment [11] and in experiment [12]. The molecule was called inactive in experiment [13], in experiment [14], in experiment [15], in experiment [16], in [17] and in [18]. Also, the molecule was classed as inactive in [19]. Further, the AC50 in experiment [20] was 27.6 µM (active).

Turning to `FC(F)(F)N1C(F)(F)C(F)(F)OC(F)(F)C1(F)F`, the result in experiment [1], in experiment [2], in experiment [3], in [4], in [5] and in experiment [6] was inactive. Further, the molecule was called inactive in experiment [7], in [8], in experiment [9], in experiment [10], in experiment [11] and in experiment [12]. The result in [13], in [14], in experiment [15], in [16], in experiment [17] and in experiment [18] was inactive. The call in experiment [19] and in experiment [20] was inactive.
